# In all, about 33,000 sequences were measured (“E-score (-0.5 to 0.5)”: median about -0.035, highest 2% from about 0.34 on). Many of the other results were omitted from the sample, so the highest values are more common in it than they were.
# Target: T1, Mot3 (UniProt P54785)
# T1 sequence: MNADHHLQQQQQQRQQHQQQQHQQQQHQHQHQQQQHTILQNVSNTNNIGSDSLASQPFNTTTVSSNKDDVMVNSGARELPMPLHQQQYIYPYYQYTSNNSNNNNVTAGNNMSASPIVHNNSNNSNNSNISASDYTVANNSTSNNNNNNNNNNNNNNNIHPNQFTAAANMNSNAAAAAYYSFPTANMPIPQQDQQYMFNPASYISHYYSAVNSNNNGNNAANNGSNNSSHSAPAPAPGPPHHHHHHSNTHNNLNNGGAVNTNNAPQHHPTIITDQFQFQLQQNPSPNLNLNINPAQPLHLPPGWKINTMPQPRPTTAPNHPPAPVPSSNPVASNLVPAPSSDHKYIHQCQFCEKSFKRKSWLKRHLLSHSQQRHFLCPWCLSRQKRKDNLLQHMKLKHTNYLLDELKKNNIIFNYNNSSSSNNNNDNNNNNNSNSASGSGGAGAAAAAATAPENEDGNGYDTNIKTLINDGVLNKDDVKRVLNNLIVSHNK
# Experiment: PBM E-score (8-mer binding enrichment) (E-score (-0.5 to 0.5)); higher = stronger / more preferred TF binding
# Conditions: protein concentration: 200 nM; construct: GST-full length
# Protocol: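 Universal 'all 10-mer' protein binding microarrays (Agilent AMADID 015681) probed with GST-tagged S. cerevisiae TFs (full-length or DBD) made by in vitro transcription/translation (PURExpress), about 100-200 nM. Bound TF was detected with fluorescent anti-GST. Each ungapped 8-mer (which stands for itself and its reverse complement) is scored by the PBM enrichment score (E-score), a modified Wilcoxon-Mann-Whitney statistic from -0.5 to +0.5, computed with the Universal PBM Analysis Suite. Scale: above 0.35 generally sequence-specific binding.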
row,Sequence,PBM E-score
1,GAAAGGAA,0.29
2,AACGTGTC,0.273
3,AATACCCC,-0.248
4,ATGTACAT,0.378
5,AGAATGGA,-0.0583
6,AGCATGTA,0.354
7,TACACCGA,0.0164
8,GAGGCAGA,-0.164
9,CAGGCAAA,0.481
10,CCTGCAGC,0.0434
11,CGCCTTGA,-0.0273
12,AAGTCCGT,-0.0474
13,GAGGCAGC,-0.0844
14,TAAAAGCA,-0.123
15,CGTTTGAG,-0.0011
16,TCGGTCCA,-0.0654
17,AACTAGAT,0.138
18,GACCTGCA,-0.0447
19,AACGTGCC,0.397
20,ACTCTACA,0.174
21,ATCTTCAT,-0.0494
22,TCCAGGCA,0.463
23,ATGCGGCA,-0.115
24,ATTGTGTG,0.0589
25,AATGCCCG,-0.316

row,Sequence,PBM E-score
1,TCATTAGA,0.0474
2,ATGTACAG,0.247
3,CGAAACTA,-0.136
4,CTCATGGA,0.261
5,GGCGTGCA,-0.243
6,CTTCGGTC,-0.0958
7,GCACAACA,0.35
8,AGGCAAGG,0.483
9,CTGTATAA,0.0988
10,GCTGCCTA,0.282
11,CCCAGGCG,-0.061
12,CGCCCAAG,-0.105
13,ATTGCCTA,0.482
14,AGGAGTGC,-0.146
15,CACAGGTC,-0.272
16,CAAAGGCG,0.233
17,GCAGGCGC,0.361
18,TATGTAGA,0.333
19,AGTAGAAG,0.0882
20,GCAGGCGA,0.123
21,CCCATGAG,-0.314
22,CGGAACAG,-0.216
23,ACGTCTCT,0.0141
24,GTGCCTCA,0.454
25,CTAAGGCA,0.452

row,Sequence,PBM E-score
1,GATCTAGC,-0.194
2,CCCGAAGG,-0.0155
3,AGTCCTCC,-0.221
4,ACTTGCCC,0.0267
5,CACAGGGG,0.118
6,ACCCCCTA,-0.298
7,CGCAGGAG,-0.0652
8,ATCTACAT,0.349
9,CCGTGTCG,0.126
10,ATGAGAAC,0.00278
11,ATGTTTAA,0.285
12,AGAGCACT,-0.0229
13,CACGTGAA,0.183
14,GCGTAACA,0.196
15,CTCCCTTA,-0.018
16,ATGTCCTA,-0.0455
17,AATTACAT,0.419
18,GAATTATA,0.0628
19,CTTACGCA,0.301
20,CAGCCGCG,-0.0863
21,AGTTCCTA,0.433
22,TACTTTGA,0.0853
23,GTACACGA,0.327
24,CAGGAACG,0.466
25,CGCCTCCA,-0.0882

row,Sequence,PBM E-score
1,CAAATCAG,-0.048
2,ATAGGAAG,-0.0193
3,ACCGCTCC,-0.258
4,ACACAGGC,0.354
5,ATGCGCTG,-0.00636
6,CGGCACAC,-0.21
7,AACAGGCA,0.484
8,AGTGTTGA,0.073
9,CAGGAAAA,0.427
10,GGTACTCA,0.0108
11,AAGCGTAA,0.0617
12,ACTACATA,0.325
13,ATGCTGCC,-0.0402
14,CACAGGAA,0.385
15,CGTGTAAC,0.351
16,CTACACAC,0.333
17,ATTAGGCC,-0.111
18,ACGCGTAA,0.317
19,AGTGGCCA,-0.158
20,AAGACGGC,-0.265
21,AGCGTGTG,0.147
22,AAGGTACC,0.419
23,ACATGTTC,0.295
24,ACAACATC,0.195
25,CCAGTATA,-0.178

row,Sequence,PBM E-score
1,GGAGACCC,-0.0421
2,TGGCAAAA,0.0985
3,GAAGGCCA,-0.0342
4,CGCAGGCA,0.482
5,CGGCATTC,-0.249
6,ACCGACCC,-0.256
7,GGGCACCC,-0.0287
8,ACGCACGG,0.0438
9,TAGGCACA,0.491
10,CCAGGCAA,0.477
11,TATACGCA,0.272
12,GACAGGAA,0.374
13,TAGAGAAA,-0.0644
14,CCATGTCG,0.247
15,CTTCCTGA,-0.0128
16,ACAATGGT,-0.058
17,CACCCTTC,-0.121
18,TAACACGA,0.402
19,CGGTACGC,-0.174
20,CTTGTAAA,0.378
21,CTAGGCGC,0.041
22,TGGAACCA,-0.133
23,CTCGTGGA,-0.234
24,GCACAGCA,0.144
25,ACGAAAAT,0.163

row,Sequence,PBM E-score
1,ATGTAGAG,0.252
2,GCGTGTCC,0.0864
3,CAATTACA,0.378
4,GGTAAACA,0.323
5,CATTTACA,0.363
6,ACCGTACG,-0.116
7,GTCCTCCA,-0.175
8,CTACATAA,0.228
9,CGCAAAAC,0.0841
10,AGGCACGG,0.491
11,GGGAAACA,-0.036
12,GCACACCA,0.143
13,CGGAAATC,-0.109
14,CAGTGTAA,0.225
15,ACTGTAAG,0.0605
16,AAAGGCAA,0.486
17,CCAGGGGA,-0.363
18,AAACTTCC,-0.145
19,TCAACCAA,0.0249
20,GCAGGAAA,0.451
21,ATTGCCTG,0.482
22,CCCCGGGG,-0.37
23,ATAGCACG,-0.00445
24,CGAAAAAG,0.142
25,CGAAGGAA,0.39

row,Sequence,PBM E-score
1,GGTGCTAA,-0.0828
2,AAAGCGTA,0.0441
3,AAATACAG,0.212
4,ATCCACCC,-0.246
5,AAGGCAAG,0.485
6,AACCAGGT,-0.172
7,GTAGGCCA,0.00764
8,CCCTGGCC,-0.264
9,ACAGGCGA,0.0648
10,CGGGCACA,0.0796
11,ACGCCGGC,-0.185
12,GATGTTAA,0.268
13,CTGTTAAA,0.238
14,AAGCAGAA,0.108
15,CGATGGCC,-0.268
16,ATCTTAGC,-0.0857
17,AAATGGGG,-0.133
18,CGTGCCTC,0.469
19,ATGAAGTA,-0.0752
20,AAGCAACT,-0.0233
21,GCATGTCA,0.26
22,CAACCAGA,0.0325
